From PubChem BioAssay AID1053125 (Broad Institute, 2014)
Results with a measured potency or affinity are listed apart. Values without a mark were called inactive.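 The calls were made as follows: active = viability loss whose fitted half-maximal concentration is at most twice the top valid tested dose; inconclusive = flat curve with 30 to 70% loss, or poor fit; inactive = the rest.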

Assay: viability loss in HepG2 liver cells – cell-based, ATP luminescence, cherry-pick, set 6, cytotoxicity control, dose response (AID 1053125);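 also: negative values mean loss of viability signal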
Conditions: ATP luminescence (CellTiter-Glo), 72 h; series mostly up to 26 µM; activity change, negative = cytotoxicity: at the top concentration

Going from `Cc1oc(/N=C/c2ccc(F)cc2)c(C#N)c1C` to `CCN(CC)c1ccc2cc(C#N)c(=O)oc2c1`, the “activity change, negative = cytotoxicity” value rises from -4.78% to 3.25%.

Compared with `CCCOc1ccccc1/C=C1\SC(N)=NC1=O`, `Nc1ccc2nc(-c3ccccc3)cnc2c1` is lower in “activity change, negative = cytotoxicity” value: -8.75% for the first, -12.3% for the second.

Compared with `Cn1nc(-c2ccc(Cl)cc2)c2cc(C(=O)N3CCN(c4ccccc4)CC3)sc21`, `Cc1ccc(-n2c(C)cc(/C=N/NC(=O)Cn3c4ccccc4c(=O)c4ccccc43)c2C)cc1` is higher in “activity change, negative = cytotoxicity” value: -12.4% for the first, -6.83% for the second.

Compared with `CCN(CC)CCNC(=O)c1sc2nc(-c3ccccc3)cn2c1C`, `Cc1ccc(S(=O)(=O)c2cc3c(=O)n4ccccc4nc3n(C)c2=N)cc1` is higher in “activity change, negative = cytotoxicity” value: -8.94% for the first, -2.57% for the second.

First: COc1cccc2c(=O)c3c(cnn3C)n(C)c12
Second: CC(C)CCN1C(=O)c2cccc3c(N)ccc(c23)C1=O
The “activity change, negative = cytotoxicity” value of the first is lower: -1.18% for the first, 27.9% for the second.

First: COCc1cc(C)nc(SCC(=O)Oc2ccc(Cl)cc2)c1C#N
Second: COC(=O)c1cc(=O)n(Cc2ccc3c(c2)OCO3)c(=Nc2ccc(F)c(Cl)c2)s1
The “activity change, negative = cytotoxicity” value of the first is higher: -0.038% for the first, -1.78% for the second.

Compared with `COc1ccc(C2C3=C(CCCC3=O)N(CC(=O)O)C3=C2C(=O)CCC3)cc1`, `COc1cc(C2C3=C(CC(C)(C)CC3=O)N(C)C3=C2C(=O)CC(C)(C)C3)cc(Br)c1O` is lower in “activity change, negative = cytotoxicity” value: -6.11% for the first, -9.6% for the second.

Going from `O=C(O)C1=CC[C@@H](c2ccc(Cl)cc2)N(S(=O)(=O)c2ccc(Cl)cc2)[C@H]1c1ccc(F)cc1` to `Cc1ccc2[nH]c3ccccc3c(=O)c2c1`, the “activity change, negative = cytotoxicity” value falls from 9.31% to -13.1%.

Compared with `CC(C)CCn1c(CN2CC(C)OC(C)C2)nc2c1c(=O)n(C)c(=O)n2C` (stereo not drawn), `NC(=O)c1cc([N+](=O)[O-])ccc1NCc1cccnc1` is higher in “activity change, negative = cytotoxicity” value: -4.86% for the first, 17.7% for the second.
